One assay has as its target C7orf11. The assay can be described thus: pooled miR-30 sensor sort-seq; sequence = guide strand. To be noted: shRNA.
TCTAATATCAACAATACCTGAT displayed a sensor-assay potency score (higher = more potent) of 0.0324.

TTTTTCTCTAACACGCCCTGAT: the sensor-assay potency score (higher = more potent) was 0.0567.

For the sequence TAAATGTTGCAAGTTATCCTAC, the sensor-assay potency score (higher = more potent) is 0.0898.

Take TTTGAGTATTGCTGTATTGTTG: the sensor-assay potency score (higher = more potent) is -0.804.

TTATATCCACTACAGATACTGG gave a sensor-assay potency score (higher = more potent) of -1.05.

Sequence TAATTATCCAATCAAAGTCATC showed a sensor-assay potency score (higher = more potent) of -1.65.

TTCTTTTTTCTCTAACACGCCC gave a sensor-assay potency score (higher = more potent) of -0.504.

ATATCCACTACAGATACTGGTT showed a sensor-assay potency score (higher = more potent) of -0.708.

TTGGCTTATATCCACTACAGAT registered a sensor-assay potency score (higher = more potent) of -1.16.

As to TTTTTTCTCTAACACGCCCTGA, the sensor-assay potency score (higher = more potent) is -0.403.

For the sequence TTGAGTATTGCTGTATTGTTGG, the sensor-assay potency score (higher = more potent) is -0.097.

In turn, TCCAACTCATTAGACATTCTTT gave a sensor-assay potency score (higher = more potent) of -1.12.

The target in a further assay is C7orf47. Described as above. Conditions: shRNA.
On to TTCTGGGTCACACAAGATGGTC, for which the sensor-assay potency score (higher = more potent) is -1.8.

As to TCACACAAGATGGTCATGTCTG, the sensor-assay potency score (higher = more potent) was -0.315.

In turn, TGGAGATTCATAAAATAGCGTT had a sensor-assay potency score (higher = more potent) of -0.725.

In turn, TCATAAAATAGCGTTTCTGGGT returned a sensor-assay potency score (higher = more potent) of -0.72.

Sequence ATTCATAAAATAGCGTTTCTGG showed a sensor-assay potency score (higher = more potent) of -0.587.

Consider TAGCGTTTCTGGGTCACACAAG, for which the sensor-assay potency score (higher = more potent) was -0.834.

As to TGGGTCACACAAGATGGTCATG, the sensor-assay potency score (higher = more potent) is -1.71.

TAACACAAAAATACGAACTAGC: the sensor-assay potency score (higher = more potent) was 0.2.

Sequence TAAAATAGCGTTTCTGGGTCAC showed a sensor-assay potency score (higher = more potent) of 0.138.

Sequence AAGATGGTCATGTCTGGCCCAG returned a sensor-assay potency score (higher = more potent) of -1.42.

Consider TAGTTTAACACAAAAATACGAA, for which the sensor-assay potency score (higher = more potent) is -0.764.

In turn, TTTCTGGGTCACACAAGATGGT yielded a sensor-assay potency score (higher = more potent) of -1.07.

Another assay deals with C7orf69. The description is as above. To be noted: shRNA.
TTTCCATCCATGACCAACTTTT: the sensor-assay potency score (higher = more potent) was -0.995.

Sequence TTTGCTCTGCATTTGATAGTTT returned a sensor-assay potency score (higher = more potent) of -0.51.

Consider TTCAGCTCTCCTATCCGTGCAA, for which the sensor-assay potency score (higher = more potent) amounted to 0.252.

Turning to AAAACTTGTAGAGAAGTCCAGA, the sensor-assay potency score (higher = more potent) was -0.425.

For TTGCTCTGCATTTGATAGTTTG, the sensor-assay potency score (higher = more potent) was -1.46.

TTGATAGTTTGACAAAACTTGT: the sensor-assay potency score (higher = more potent) is -1.4.

In the case of AAGTCCAGAGTTAAGAACCAGC, the sensor-assay potency score (higher = more potent) is -0.81.

On to TTTGATAGTTTGACAAAACTTG, for which the sensor-assay potency score (higher = more potent) is -0.171.

In the case of ATAGTTTGACAAAACTTGTAGA, the sensor-assay potency score (higher = more potent) was -0.39.

Regarding TGATAGTTTGACAAAACTTGTA, the sensor-assay potency score (higher = more potent) is -0.512.

Sequence TTGTAGAGAAGTCCAGAGTTAA had a sensor-assay potency score (higher = more potent) of -1.47.

In the case of TAGTTTGACAAAACTTGTAGAG, the sensor-assay potency score (higher = more potent) was -0.507.

The next assay has as its target C8B. The assay is described as above. Conditions: shRNA.
In turn, TTGCCCTTGCATGAACTCCAGG had a sensor-assay potency score (higher = more potent) of -1.15.

With TTCCTTCTGGAACTCCTCCAGT, the sensor-assay potency score (higher = more potent) is -0.414.

TTCTACAGTTTGCTTCATCTGA gave a sensor-assay potency score (higher = more potent) of -0.199.
Further: reference of the scale not given here.
